# PubChem BioAssay (NCI)
# About 83,000 compounds went through this panel and 20% of them were active in at least one assay; those are over-represented in the sample as a whole.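 The test compound was applied at a single concentration to cells in 96-well plates for 48 hours, and percent growth was recorded.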 The source made the active and inactive calls.
# Test system: SNB-19 CNS
# Assay: NCI-60 one-dose screen, 48 h (100 = growth as untreated, 0 = no growth, -100 = all killed)
# Conditions: 10 µM unless noted
# Description: Growth inhibition of the SNB-19 human tumor cell line is measured as a screen for anti-cancer activity. Cells are grown in 96 well plates and exposed to the test compound for 48 hours. Compounds are tested at a single concentration, which is 10^-5 M for most compounds. The reported endpoint is percent growth (GI% or GIPRCNT), where numbers from 0 - 100% represent growth inhibition, and numbers from -100% - 0 represent cell death. For example, a value of 40 represents 60% growth inhibition. A value of 0 means no net growth occurred over the course of the experiment. A value of -40 indicates 40% of cells at the beginning of the experiment died by the end of the experiment. A value of -100 means all cells are dead at the end of the experiment.
# NCI-60 Human Tumor Cell Lines Screen was performed using the standard one-dose NCI protocol, which is described in more detail at https://dtp.cancer.gov/discovery_development/nci-60/default.htm.
# Compounds with GIPRCNT values below 10 were considered active. Activity score was based on GIPRCNT using the following formula: […]
# Score is 0 for GIPRCNT values of 100 or above, 50 for GIPRCNT values of 0, and 100 for GIPRCNT values of -100.
row,Compound,growth
1,C=C1CCC2C(C)(CO)C(O)CCC2(C)C1C/C=C1/C(=O)OCC1Oc1ccccc1C (stereo not given),83.4% (inactive)
2,COc1ccc(/C=C(\C#N)c2cc(OC)c3c(c2)OCO3)cc1,37.8% (inactive)
3,COc1ccc(C2=Nn3c(nnc3-n3nc(C)cc3C)SC2)cc1,46% (inactive)
4,O=C(NCCCNc1nccc(-n2ccc3cccnc32)n1)c1c(F)cccc1F,95.7% (inactive)
5,CCCCC(CC)OC(=O)C(Br)CC (stereo not given),110% (inactive)
6,O=c1[nH]c2ccc(Br)cc2c2c1C(c1ccc(Cl)cc1)c1c(ncn3nc(-c4ccco4)nc13)O2 (stereo not given),75.8% (inactive)
7,CC(C)OC(=O)N1CCOCC1,98.5% (inactive)
8,COc1ccc(-c2c(N)n[nH]c2-c2cc(OC)c3c(c2)OCCO3)cc1,84.9% (inactive)
9,C/C(=C\c1ccc(OCC(=O)O)c(Cl)c1Cl)[N+](=O)[O-],115% (inactive)
10,CC(C)C(C(=O)NCCN1CCOCC1)N1C(=O)/C(=C/c2ccc(Br)cc2)SC1=S (stereo not given),92.5% (inactive)
11,COc1ccc(/C=C/c2c(C(C)=O)c(C)nc3ccccc23)cc1,82.1% (inactive)
12,COc1ccc(S(=O)(=O)NCCCNc2nccc(-n3ccc4cccnc43)n2)cc1,89.1% (inactive)
13,O=S(=O)(NCCCNc1nccc(-n2ccc3cccnc32)n1)c1ccc(Br)cc1,102% (inactive)
14,Cc1cc(C(C)(C)C)ccc1S,105% (inactive)
15,CCCCCCCCCCCCNC(=O)[C@H]1CSC(c2ccsc2)N1 (stereo not given in full),-80% (active)
16,COc1cc(/C=N\NC(=O)CN2CCN(c3cc4c(cc3F)c(=O)c(C(=O)N/N=C/c3cc(OC)c(OC)c(OC)c3)cn4C3CC3)CC2)cc(OC)c1OC,19.1% (inactive)
17,Cc1ccc(-c2cc3nc(C(Cl)Cl)nc(-c4cccnc4)n3n2)cc1,23.4% (inactive)
18,C=C1C(=O)O[C@H]2[C@H]1CC/C(COC(=O)NCc1ccccc1OC)=C\CC[C@@]1(C)O[C@@H]21,57.6% (inactive)
19,O=Nc1c(-c2cccc([N+](=O)[O-])c2)nc2ncccn12,94.3% (inactive)
20,C=C(C)[C@@H]1CC[C@]2(C(=O)N3CCNCC3)CC[C@]3(C)[C@H](CC[C@@H]4[C@@]5(C)C/C(=C/c6ccncc6)C(=O)C(C)(C)[C@@H]5CC[C@]43C)[C@@H]12,99.5% (inactive)

row,Compound,growth
1,COc1ccc(/C=C\c2cc(OC)c(OC)c(OC)c2)cc1OC(=O)c1cccc(Cn2cc(CCOC(=O)c3cccc(Cn4nnc5c4C(=O)c4ccccc4C5=O)c3)nn2)c1,28.6% (inactive)
2,O=C(CSC1CCc2ccccc21)N/N=C/c1ccccc1O (stereo not given),60.5% (inactive)
3,Cc1cc(N/N=C/c2nc(-c3ccccc3)oc2C)c2cc(Br)ccc2n1,91.2% (inactive)
4,COc1cc2c(cc1OCCCN1CCN(CCCn3c4ccccc4c4ccccc43)CC1)N=C[C@@H]1CCCN1C2=O,-49.8% (active)
5,COc1ccc(-n2c(=S)sc3c(Cl)nc(C)nc32)c(OC)c1,12.5% (inactive)
6,CN(C)CCCN(c1nc(C(Cl)(Cl)Cl)ns1)c1nc(C(Cl)(Cl)Cl)ns1,64.2% (inactive)
7,COc1cc(/C=C/C(=O)c2ccc(Nc3ncnc4cc(OC)c(OC)cc34)cc2)cc(OC)c1,94.9% (inactive)
8,Cc1c(C(=O)/C=C/c2csc3ccccc23)[n+](=O)c2ccccc2n1[O-],73.7% (inactive)
9,O=S(=O)(CC(O)(c1ccccc1)c1ccccc1)CC(O)(c1ccccc1)c1ccccc1,83.2% (inactive)
10,Fc1ccc(-c2nc(-c3nc4ncccc4[nH]3)cc3c2[nH]c2ccccc23)cc1F,102% (inactive)
11,O=C(Nc1cccc(-n2cc(-c3ccncc3)c(-c3ccc(Cl)c(O)c3)n2)c1)Nc1cc(C(F)(F)F)cc(C(F)(F)F)c1,11.3% (inactive)
12,CC1(c2ccc(Cl)cc2)OC(=O)CC(=O)O1,97% (inactive)
13,Cc1ccc(S(=O)(=O)n2cc(C(=O)C(=O)Nc3ccncc3)c3ccccc32)cc1,45.7% (inactive)
14,O=C1c2ccccc2-c2ccccc2C1(Cl)Cl,-83.5% (active)
15,COc1cccc(CC(C)=C(c2ccc(OCCN3CCCCC3)cc2)c2ccc(OCCN3CCCCC3)cc2)c1,-9.73% (active)
16,COc1ccc(S(=O)(=O)Nc2cc(/C=C\c3cc(OC)c(OC)c(OC)c3)cc(OC)c2OC)cc1,57.7% (inactive)
17,O=C1/C(=C/c2ccccc2)CN(C(=O)CCN2CCC(=NO)CC2)C/C1=C\c1ccccc1,-18.6% (active)
18,COc1ccc(C(=O)N2NC(=O)/C(=C/c3ccc(F)cc3)N=C2c2ccccc2)cc1,83.7% (inactive)
19,CCN(CC)CCC(CNc1ccnc2cc(Cl)ccc12)c1ccccc1 (stereo not given),92.5% (inactive)
20,COc1ccc(-c2cnoc2-c2ccc(OC)cc2O)cc1,42.4% (inactive)
